Assay [1] addresses T1, Serine/threonine-protein kinase TBK1 (Homo sapiens) (UniProt Q9UHD2).
T1 sequence (whole entry): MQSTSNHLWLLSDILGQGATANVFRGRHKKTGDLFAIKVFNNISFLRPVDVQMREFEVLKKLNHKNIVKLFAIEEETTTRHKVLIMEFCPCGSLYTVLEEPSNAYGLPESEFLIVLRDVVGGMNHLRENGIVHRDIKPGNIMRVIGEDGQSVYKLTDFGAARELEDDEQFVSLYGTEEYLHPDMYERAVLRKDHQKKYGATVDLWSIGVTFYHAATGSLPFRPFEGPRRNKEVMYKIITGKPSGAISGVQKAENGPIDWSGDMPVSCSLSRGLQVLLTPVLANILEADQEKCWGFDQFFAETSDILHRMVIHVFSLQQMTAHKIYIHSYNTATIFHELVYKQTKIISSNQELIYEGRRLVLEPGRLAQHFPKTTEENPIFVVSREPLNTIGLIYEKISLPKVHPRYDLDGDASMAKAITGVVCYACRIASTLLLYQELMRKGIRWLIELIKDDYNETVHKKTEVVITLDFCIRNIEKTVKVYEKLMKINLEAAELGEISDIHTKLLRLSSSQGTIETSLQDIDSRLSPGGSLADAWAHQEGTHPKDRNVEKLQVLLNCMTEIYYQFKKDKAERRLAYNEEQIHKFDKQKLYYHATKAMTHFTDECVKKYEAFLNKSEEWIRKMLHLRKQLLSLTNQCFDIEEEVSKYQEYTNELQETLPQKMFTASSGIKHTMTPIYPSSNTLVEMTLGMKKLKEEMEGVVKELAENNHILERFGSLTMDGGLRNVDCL
As to conditions: at 1 µM.

The target in assay [2] is T2, Testis-specific serine/threonine-protein kinase 1 (Homo sapiens) (UniProt Q9BXA7).
T2 sequence (whole entry): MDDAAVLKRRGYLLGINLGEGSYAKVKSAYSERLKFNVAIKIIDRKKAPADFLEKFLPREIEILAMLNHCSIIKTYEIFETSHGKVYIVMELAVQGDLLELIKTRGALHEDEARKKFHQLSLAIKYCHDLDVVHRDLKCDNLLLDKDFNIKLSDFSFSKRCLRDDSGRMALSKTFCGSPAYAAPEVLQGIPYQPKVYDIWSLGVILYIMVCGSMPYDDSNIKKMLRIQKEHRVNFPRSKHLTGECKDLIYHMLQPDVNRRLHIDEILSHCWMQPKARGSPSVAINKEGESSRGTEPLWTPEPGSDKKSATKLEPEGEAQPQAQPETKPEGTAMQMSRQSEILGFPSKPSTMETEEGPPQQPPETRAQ
Particulars: at 0.1 µM.

For assay [3], the target named is T2, Testis-specific serine/threonine-protein kinase 1 (Homo sapiens). Particulars: at 1 µM.
Assay [4] addresses T3, Testis-specific serine/threonine-protein kinase 2 (Homo sapiens) (UniProt Q96PF2).
T3 sequence (whole entry): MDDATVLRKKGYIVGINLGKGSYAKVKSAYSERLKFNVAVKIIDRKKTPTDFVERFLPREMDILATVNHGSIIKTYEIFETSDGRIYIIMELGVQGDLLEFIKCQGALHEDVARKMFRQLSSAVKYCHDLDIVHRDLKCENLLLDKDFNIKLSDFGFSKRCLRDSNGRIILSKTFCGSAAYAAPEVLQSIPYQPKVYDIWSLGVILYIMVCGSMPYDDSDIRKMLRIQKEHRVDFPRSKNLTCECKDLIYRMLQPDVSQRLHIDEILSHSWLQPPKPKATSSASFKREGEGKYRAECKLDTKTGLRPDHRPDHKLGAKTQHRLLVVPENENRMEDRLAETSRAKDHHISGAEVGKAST
Particulars: at 0.1 µM.

Assay [5] deals with T3, Testis-specific serine/threonine-protein kinase 2 (Homo sapiens). Particulars: at 1 µM.
Assay [6] has as its target Casein kinase I isoform alpha (Homo sapiens) (UniProt P48729). Particulars: at 0.1 µM.
Assay [7] has the same target. As to conditions: at 1 µM.
Assay [8] concerns the target Casein kinase I isoform gamma-1 (Homo sapiens) (UniProt Q9HCP0). Particulars: at 0.1 µM.
The target is the same in assay [9]. Particulars: at 1 µM.
Assay [10] concerns the target Casein kinase I isoform gamma-2 (Homo sapiens) (UniProt P78368). As to conditions: at 0.1 µM.
The target is the same in assay [11]. Particulars: at 1 µM.
For assay [12], the target named is Casein kinase I isoform gamma-3 (Homo sapiens) (UniProt Q9Y6M4). Particulars: at 0.1 µM.
The target is the same in assay [13]. Particulars: at 1 µM.
Assay [14] concerns the target Cyclin-dependent kinase 1 (Homo sapiens) (UniProt P06493). As to conditions: at 0.1 µM.
Assay [15] shares this target. Particulars: at 1 µM.
Assay [16] concerns the target Cyclin-dependent kinase 2 (Homo sapiens) (UniProt P24941). As to conditions: at 0.1 µM.
For assay [17] the target is unchanged. As to conditions: at 1 µM.
The target is the same in assay [18]. As to conditions: at 0.1 µM. The source holds these as a separate data set.
Assay [19] has the same target. As to conditions: at 1 µM. This is another data set of the same source.
Assay [20] concerns the target CDK3/Cyclin E (Homo sapiens) (UniProt P24864+Q00526). Particulars: at 0.1 µM.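 Further: reported percentages are mean inhibition values.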

Sequence of Casein kinase I isoform alpha (Homo sapiens) (P48729 2-337 limits assumed): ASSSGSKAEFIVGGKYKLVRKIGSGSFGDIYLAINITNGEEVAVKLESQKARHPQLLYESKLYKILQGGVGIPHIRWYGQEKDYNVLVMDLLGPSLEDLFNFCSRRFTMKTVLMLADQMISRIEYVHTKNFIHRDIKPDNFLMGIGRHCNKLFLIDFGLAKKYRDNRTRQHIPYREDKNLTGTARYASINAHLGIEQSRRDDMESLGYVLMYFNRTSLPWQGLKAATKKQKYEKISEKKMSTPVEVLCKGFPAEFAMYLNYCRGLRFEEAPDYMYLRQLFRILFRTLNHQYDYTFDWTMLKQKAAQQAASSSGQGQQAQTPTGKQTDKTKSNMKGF
Sequence of Cyclin-dependent kinase 1 (Homo sapiens) (P06493 whole entry, looked up): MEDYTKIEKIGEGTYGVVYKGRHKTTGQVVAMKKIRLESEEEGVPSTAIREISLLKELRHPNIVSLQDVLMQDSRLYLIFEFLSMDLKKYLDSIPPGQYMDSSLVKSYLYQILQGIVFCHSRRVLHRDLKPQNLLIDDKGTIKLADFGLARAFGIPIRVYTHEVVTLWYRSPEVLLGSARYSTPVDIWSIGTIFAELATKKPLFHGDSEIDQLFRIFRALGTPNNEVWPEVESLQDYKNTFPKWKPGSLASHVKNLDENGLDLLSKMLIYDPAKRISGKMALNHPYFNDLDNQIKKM
Sequence of Casein kinase I isoform gamma-1 (Homo sapiens) (Q9HCP0 whole entry, looked up, canonical isoform): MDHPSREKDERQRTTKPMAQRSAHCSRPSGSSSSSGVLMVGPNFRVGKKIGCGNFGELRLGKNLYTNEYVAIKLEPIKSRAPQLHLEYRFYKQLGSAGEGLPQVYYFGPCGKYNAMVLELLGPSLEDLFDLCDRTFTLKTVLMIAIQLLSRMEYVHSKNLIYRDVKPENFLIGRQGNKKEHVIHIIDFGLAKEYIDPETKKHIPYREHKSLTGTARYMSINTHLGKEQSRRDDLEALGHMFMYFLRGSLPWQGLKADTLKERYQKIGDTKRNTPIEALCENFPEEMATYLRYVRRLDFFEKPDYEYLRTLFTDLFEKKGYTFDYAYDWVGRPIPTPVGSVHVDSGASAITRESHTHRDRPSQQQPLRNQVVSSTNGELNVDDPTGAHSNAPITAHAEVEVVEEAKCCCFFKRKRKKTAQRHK
Sequence of Casein kinase I isoform gamma-2 (Homo sapiens) (P78368 whole entry, looked up, canonical isoform): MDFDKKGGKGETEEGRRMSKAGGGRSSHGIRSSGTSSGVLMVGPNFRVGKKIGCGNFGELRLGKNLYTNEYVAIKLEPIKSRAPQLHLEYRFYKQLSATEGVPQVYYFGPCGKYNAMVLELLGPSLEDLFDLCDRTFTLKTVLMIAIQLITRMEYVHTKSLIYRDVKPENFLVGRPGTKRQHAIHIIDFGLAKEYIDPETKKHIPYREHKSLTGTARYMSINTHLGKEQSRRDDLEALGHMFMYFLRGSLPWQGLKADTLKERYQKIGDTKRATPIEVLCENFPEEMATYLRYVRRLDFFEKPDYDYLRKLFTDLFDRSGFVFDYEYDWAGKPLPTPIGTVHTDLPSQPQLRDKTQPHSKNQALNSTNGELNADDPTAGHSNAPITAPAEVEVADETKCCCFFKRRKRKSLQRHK
Sequence of Casein kinase I isoform gamma-3 (Homo sapiens) (Q9Y6M4 whole entry, looked up, canonical isoform): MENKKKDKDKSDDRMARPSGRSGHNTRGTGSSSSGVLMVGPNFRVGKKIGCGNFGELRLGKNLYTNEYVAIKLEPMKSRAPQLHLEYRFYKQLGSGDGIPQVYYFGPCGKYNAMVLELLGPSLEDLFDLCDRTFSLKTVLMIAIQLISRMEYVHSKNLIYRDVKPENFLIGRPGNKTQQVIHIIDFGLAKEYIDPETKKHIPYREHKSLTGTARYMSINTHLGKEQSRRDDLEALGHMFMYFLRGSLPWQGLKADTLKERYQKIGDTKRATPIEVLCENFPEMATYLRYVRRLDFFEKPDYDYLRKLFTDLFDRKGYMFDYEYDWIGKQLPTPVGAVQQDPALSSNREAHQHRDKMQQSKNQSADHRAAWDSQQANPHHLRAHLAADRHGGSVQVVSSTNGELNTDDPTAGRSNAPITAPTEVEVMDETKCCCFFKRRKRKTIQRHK
Sequence of CDK3/Cyclin E (Homo sapiens) (P24864 whole entry, looked up): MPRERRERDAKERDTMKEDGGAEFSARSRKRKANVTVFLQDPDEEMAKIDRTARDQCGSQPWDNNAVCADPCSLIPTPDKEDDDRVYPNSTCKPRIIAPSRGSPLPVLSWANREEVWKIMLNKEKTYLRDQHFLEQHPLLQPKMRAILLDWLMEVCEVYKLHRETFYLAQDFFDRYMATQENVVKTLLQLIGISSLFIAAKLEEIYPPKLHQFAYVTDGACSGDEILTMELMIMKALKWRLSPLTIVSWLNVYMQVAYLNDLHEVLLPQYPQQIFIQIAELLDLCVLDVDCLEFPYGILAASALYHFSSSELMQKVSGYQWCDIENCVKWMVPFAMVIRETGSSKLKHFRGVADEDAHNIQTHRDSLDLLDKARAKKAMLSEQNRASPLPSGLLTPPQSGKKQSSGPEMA
Sequence of CDK3/Cyclin E (Homo sapiens) (Q00526 whole entry, looked up): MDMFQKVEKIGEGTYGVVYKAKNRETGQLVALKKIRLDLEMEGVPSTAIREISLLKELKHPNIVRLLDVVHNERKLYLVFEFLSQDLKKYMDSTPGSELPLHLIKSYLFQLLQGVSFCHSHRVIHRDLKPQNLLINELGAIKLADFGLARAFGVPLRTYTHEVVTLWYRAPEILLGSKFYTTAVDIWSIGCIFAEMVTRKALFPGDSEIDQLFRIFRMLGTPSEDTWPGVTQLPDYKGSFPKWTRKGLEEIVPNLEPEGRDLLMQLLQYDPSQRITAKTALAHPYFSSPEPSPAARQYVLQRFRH

Take `COc1cccc(-n2ncc3c(N/N=C/c4ccc(S(C)(=O)=O)cc4)ncnc32)c1`: the inhibition in assay [1] is 7.99%; in assay [2] it was 1.1%; in assay [3] it was -0.61%; in assay [4], 0.93%; in assay [5], 0.31%; in assay [6], 2.28%. For the same compound, the inhibition in assay [7] was 5.91%; in assay [8] it was -2.52%; in [9], -0.99%; in assay [10], -2.87%; in [11], -0.73%; in [12] it was -4.22%. Also, the inhibition in assay [13] is -2.43%; in [14], 26.2%; in [15] it was 64%; in [16] it was 32.1%; in assay [17], 68%; in assay [18] it was 7.18%. In addition, the inhibition stood at 41.6% in assay [19] and 4.38% in assay [20].

Consider `CN(C)C(=O)O[C@H]1CN[C@H](C#Cc2cc3ncnc(Nc4ccc(OCc5cccc(F)c5)c(Cl)c4)c3s2)C1`, for which the inhibition is 4.42% in [1]; 1.61% in assay [2]; 0.19% in assay [3]; 0.42% in assay [4]; -1.25% in [5]; -3.89% in assay [6]. Further, the inhibition in assay [7] was 2.94%; in assay [8] it was 1.92%; in assay [9], 2.06%; in assay [10], 2.17%; in [11] it was 1.66%; in assay [12] it was 1.79%. In addition, the inhibition in assay [13] was 0.71%; in assay [14] it was 0.08%; in assay [15], -0.52%; in [16] it was 1.13%; in [17] it was 1.7%; in [18] it was 3.08%. The inhibition was 3.18% in assay [19] and 0.39% in assay [20].

As to `Cc1ccc(Nc2ccnc(Nc3cccc(C(N)=O)c3)n2)cc1O`, the inhibition was found to be 19.6% in assay [1]; 3.41% in [2]; 5.19% in assay [3]; 1.39% in assay [4]; 1.65% in assay [5]; 1.66% in assay [6]. For the same compound, the inhibition in assay [7] was 4.05%; in [8], -1.2%; in assay [9], 1.43%; in [10], -1.06%; in assay [11] it was 0.87%; in assay [12], -2.96%. Moreover, the inhibition in assay [13] is 0.07%; in assay [14], -3.61%; in assay [15], 1.29%; in [16], -0.93%; in assay [17], 16.1%; in [18] it was -0.2%. In addition, the inhibition is 7.62% in assay [19] and 1.92% in assay [20].

Regarding `Cc1cc(-c2ccccn2)cc(C)c1/C=C/c1cncc(-c2nn[nH]n2)c1`, the inhibition in assay [1] came out at 2.21%; in assay [2] it was 4.23%; in [3], 4.46%; in assay [4], 1.85%; in assay [5], 2.37%; in [6], 3.47%. Further, the inhibition stood at 7.87% in assay [7]; 6.09% in assay [8]; 4.39% in assay [9]; 2.75% in assay [10]; 6.46% in assay [11]; 2.01% in assay [12]. Besides, the inhibition in assay [13] stood at 4.69%; in assay [14], 3.71%; in assay [15], 5.82%; in assay [16], 2.14%; in assay [17], 2.77%; in [18], 3.02%. Moreover, the inhibition in assay [19] is 7.32%; in [20], -2.85%.

In the case of `Cc1ccc2c(c1)/C(=N/Nc1ccc(S(N)(=O)=O)cc1)C(=O)N2`, the inhibition in [1] is 6.6%; in assay [2] it was -0.94%; in assay [3], 0.43%; in assay [4], -0.24%; in assay [5], -1.16%; in assay [6], 0.07%. The inhibition in assay [7] was -0.4%; in [8], 0.78%; in [9] it was 1.26%; in assay [10], 0.31%; in assay [11], 0.86%; in assay [12], 1.81%. Besides, the inhibition in assay [13] was -0.55%; in assay [14], 3.51%; in [15], 23.4%; in [16], 27%; in [17], 69.6%; in assay [18], 35%. Besides, the values for the inhibition in assay [19] and in assay [20] were 74.2% and 14.9%, respectively.

Turning to `COc1ccc(-c2nn3ncccc3c2-c2ccnc(Nc3cccc(C(F)(F)F)c3)n2)cc1`, the inhibition was found to be 1.7% in assay [1]; 0.61% in [2]; 1.94% in assay [3]; 1.17% in assay [4]; 0.38% in assay [5]; 0.44% in assay [6]. The inhibition in assay [7] is 2.43%; in [8], 2.67%; in assay [9], 2.71%; in [10] it was 2.72%; in [11], 2.2%; in assay [12], 2.44%. Further, the inhibition in [13] was determined as 1.71%; in assay [14], 0.53%; in [15], 1.61%; in assay [16] it was 0.03%; in assay [17], 1.83%; in assay [18], 2.35%. For the same compound, the inhibition in assay [19] was determined as 4.1%; in [20], 0.68%.

By inhibition is commonly meant the change of the read-out against control, counted positive when it falls.

(Values after ChEMBL document CHEMBL1961873, “Compounds: GSK PKIS; Assays: Nanosyn kinase panel” (2012).)
